HSF1 activator: increases HSF-1 driven luciferase reporter signal; hit rate 1.7% among 300,000; NIH3T3-HGL HSF-1 luciferase reporter, MG132, 8 h; 100% = twice DMSO control signal; activation, % at 9 µM;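 active means mean replicate activation of at least 50% with a set share of replicates each reaching 50%; inconclusive means only one of those two conditions met; inactive means mean below 50% and too few replicates reaching it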;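 further: 0% = median of the neutral control wells and 100% = twice that signal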
HSF1 inh: HSF1 inhibition; NIH3T3-HGL HSE-luciferase, MG132-induced, luminescence 8 h; hits give low values; activity change, negative = inhibition, % at 7.5 µM (by protocol); hit rate 0.77% among 300,000;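 active means more than half of replicate wells show activity change below -50%, luminescence cut by over half; inconclusive means some wells, but at most half, below -50%; inactive means no replicate well below -50%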;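 further: luciferase reports HSF-1 transcriptional activity via heat shock element; 0% = median of DMSO wells and -100% = zero luminescence signal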
TWEAK Fn14 block: blocks TWEAK-Fn14 interaction in a reporter cell assay | TWEAK-stimulated Fn14 reporter cells, luciferase luminescence, 8 h | inhibition, % at 10 µM | hit rate 2% among 360,000; in the data active means inhibition above about 50%
LMP1 NFkB inh: Epstein-Barr LMP1 NF-kappaB reporter inhibition; LMP1-induced NF-kappaB luciferase reporter cells, luminescence; inhibition, % at 12.5 µM; hit rate 0.69% among 350,000; in the data active means inhibition above about 41%; inconclusive means no clear call, values can overlap the other calls;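 further: 0% = neutral control wells and 100% = reference inhibitor control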
HSP90 refold inh: HSP90 refolding inhibition in rabbit reticulocyte lysate; luciferase refolding luminescence, 3 h; inhibition, % at 5.6 µM; hit rate 0.91% among 290,000;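 active means inhibition above the screen-wide mean plus 3 SD, computed separately per campaign, cut at about 16% in these data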;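 further: 0% = DMSO wells and 100% = 60 µM geldanamycin wells; inhibitors lower the luminescence because luciferase stays unfolded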
TROY NFkB inh: TROY signaling inhibition. inhibition, % at 10 µM. Q293 LMP1-TROYcd NF-kB luciferase reporter, 4 h. AID 1347056. hit rate 0.98% among 360,000;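 active means compounds whose plate-normalised and pattern-corrected inhibition of the luciferase reporter signal at the single screening dose is 50% or more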
An asterisk follows results filed as active; ? = inconclusive; / = no result given; ! = not confirmed by another sample. Hits are enriched below; roughly 4.7% of the tested compounds scored in any of these assays.

SMILES | HSF1 activator | HSF1 inh | TWEAK Fn14 block | LMP1 NFkB inh | HSP90 refold inh | TROY NFkB inh
COc1ccc(-c2cc(C3CCN(c4cc(Cl)nc(N)n4)CC3)[nH]n2)cc1 | -17 | -8 | 32 | 8 | 1 | 38
CCC1(c2ccccc2)NC(=S)N(c2ccc(C)c(C)c2)N1 (stereo not given) | 52* | 21 | -14 | -6 | -2 | -37
Cc1ccc(C(=O)N/N=C/c2ccc([N+](=O)[O-])s2)cc1 | -72 | -70* | 95* | 13 | 4 | 42
COc1ccc(-c2nc3nc(C)c(Cc4ccccc4)c(=O)n3[nH]2)cc1 | -3 | 4 | 2 | -6 | 2 | -52
CC1(C)Cc2cccc(OC(=O)NC3CCCCC3)c2O1 | / | / | -5 | / | / | -29
Cc1cc(Nc2cccc(Cl)c2)nc(-c2ccccc2O)n1 | -77 | -70* | 11 | -11 | -3 | 29
O=C(/C=C/c1ccc2c(c1)OCO2)Nc1nncs1 | 53* | 22 | 10 | / | 2 | -23
CC(C)(C)NC(=O)CSc1ncnc2c1nnn2Cc1ccccc1Cl | 112* | 86 | 21 | 0 | 1 | 29
CCC(C)NC(=O)CSc1nnc(-c2c[nH]c3ccccc23)o1 (stereo not given) | 0 | 1 | -14 | -7 | 17* | -9
COc1cccc(CN2CCC2(C)C(=O)Nc2cccc(NS(C)(=O)=O)c2)c1OC (stereo not given) | / | / | 67* | / | / | 6
CCOc1ccccc1CN1CCNC(=O)C1CC(=O)NCc1nccn1CC (stereo not given) | 67* | 20 | 3 | 4 | -2 | -12
CCOC(=O)c1c(/N=C/C2=C(O)CCCC2=O)sc2c1CCCC2 | -23 | -14 | -4 | / | 1 | -17
COc1cccc(C=Nc2ccc3c(c2)OCCO3)c1O | -55 | ? | 80* | -8 | 12 | 68*
COc1ccc(C(=O)Nc2cc3c(cc2Cl)OCCCO3)cc1 | 53* | 39 | -17 | -27 | -2 | -83
CCOC(=O)CCc1ccc(NC(=O)/C=C/c2ccc([N+](=O)[O-])o2)cc1 | 2 | 2 | 77* | -66 | / | -9
Clc1ccccc1OCc1nc(-c2ccncc2)no1 | / | / | -36 | -60 | -1 | -26
COc1ccc(CNc2oc(-c3cccc4ccccc34)nc2P(=O)(OC)OC)cc1 | 17 | 3 | -10 | -20 | -4 | 20
Nc1nonc1N/N=C/c1c(O)ccc2ccccc12 | 62* | 26 | 8 | 8 | 4 | 13
CC(=O)Nc1cccc(-c2ccnc3c2CC(C(=O)NCc2cccs2)O3)c1 (stereo not given) | / | / | -11 | / | / | 20
O=C(C#Cc1ccccc1)Nc1ccccc1F | 106* | 58 | 47 | -22 | 8 | 1
Cc1ccc(C(O)c2ncc(-c3ccccc3Cl)[nH]2)cc1F (stereo not given) | / | / | 19 | / | / | -20
CC1NC(=O)c2cc3ccccc3cc2-n2c1nc1cc(Cl)ccc1c2=O (stereo not given) | / | / | -6 | -3 | / | -7
COCCN(C(=O)c1csnn1)C(C(=O)NC1CCCC1)c1ccc(C)cc1 (stereo not given) | -4 | -4 | -5 | -18 | 0 | -1
COc1ccc(C2C3=C(CCCC3=O)N(CC(=O)O)C3=C2C(=O)CCC3)cc1Cl | 77* | 30 | -2 | -4 | -1 | -14
O=C(/C=C/c1cccc(C(F)(F)F)c1)Nc1cccc(C(F)(F)F)c1 | 11 | 4 | 61* | 5 | -2 | 51*
SMILES | HSF1 activator | HSF1 inh | TWEAK Fn14 block | LMP1 NFkB inh | HSP90 refold inh | TROY NFkB inh
CCOc1ccc(N(CC(=O)NC2CCCCC2)C(=O)CCC(=O)Nc2nc(C)cs2)cc1 | -60 | -59* | 45 | 2 | -3 | 14
COc1ccc(Cl)cc1CC1(C)C(=O)Nc2ccc(S(=O)(=O)NC3CCCCC3)cc21 (stereo not given) | / | / | 9 | / | / | 20
CCOC(=O)C1(C)CCCCCN1C(=O)/C=C/c1ccccc1 (stereo not given) | / | / | 17 | / | / | 7
COc1ccc2c(=O)c(N3C(=O)c4ccccc4C3=O)coc2c1 | -11 | -8 | 7 | -2 | 4 | -25
COc1cccc(OCCCOc2ccc([N+](=O)[O-])cc2Cl)c1 | 3 | 0 | -25 | ? | 1 | -56
O=C(/C=C/c1ccc(F)cc1)NC(=S)N1CCN(c2ccccn2)CC1 | 59* | 51 | -27 | -15 | -1 | -36
Cc1nnc(SCC(=O)NC2(C#N)CCCCC2)n1N | / | / | -14 | -1 | / | 10
CC(=O)C(=Cc1cccc(C#N)c1)C(=O)c1ccccc1 | / | / | 77* | / | / | -12
Oc1ccccc1/C=N/NC(=S)NC1CC2CC1C1C=CCC21 (stereo not given) | 18 | 10 | 12 | -6 | 1 | -16
C[C@H]1CN([C@@H](C)CO)C(=O)CCCn2cc(nn2)CO[C@@H]1CN(C)C(=O)CCC(F)(F)F | / | / | 88* | 4 | / | -5
Cc1ccc(-c2ccnc3c(Cl)c(C)nn23)cc1 | 0 | 9 | -4 | -8 | 3 | -17
O=C(COc1ccc(Br)cc1Cl)NC(=O)NCc1ccccc1 | 67* | 27 | -44 | -6 | -1 | -4
CCc1ccc2c(c1)/C(=C/C(=O)c1cccs1)C(=O)N2 | -6 | 10 | -2 | 15 | 3 | 15
C=CCn1c(SCC(=O)NC2CCCC2)nc2ccccc21 | / | / | 12 | 1 | / | -8
CCOc1ccccc1-n1nnnc1SCC(=O)NC(=O)Nc1ccc2c(c1)OCCO2 | -9 | -8 | 70* | 2 | 2 | 25
CC(C)(C)C(=O)NCC12C=CC(O1)C1C(=O)N(c3ccccc3)C(=O)C12 (stereo not given) | 203* | 184 | 22 | -6 | 2 | -12
Cc1ccc(/C=C/C(=O)c2ccccc(=O)c2O)cc1C | 76* | 43 | 34 | -48 | -2 | 35
COc1ccc(OC)c(-c2cc(C3CCN(c4cc(Cl)nc(N)n4)CC3)[nH]n2)c1 | 4 | 0 | 67* | -10 | 1 | 53*
COc1ccc(C(=O)CC(=O)c2ccc(C(C)(C)C)cc2)cc1 | / | / | 15 | 4 | / | -4
Nc1ccc(S(=O)(=O)NC2=NCCCCC2)cc1N | -15 | -1 | 6 | -17 | 3 | 8
O=C(Nc1cc(Cl)cc2c1-c1ccc(Cl)cc1C2O)C(Cl)Cl (stereo not given) | / | / | -90 | 14 | / | 21
O=C(c1cnc(N2CCN(c3ccccn3)CC2)c2ccccc12)N1CCN(c2cccc(Cl)c2)CC1 | 2 | -3 | 91* | 29 | 0 | 46
O=[N+]([O-])c1ccc(O)c(/C=N/Nc2ccccc2Cl)c1 | 25 | 6 | 11 | -38 | -2 | 69*
Cn1c(SCC(=O)NCC2CCCO2)ncc(C(=O)Nc2ccc(F)cc2)c1=O (stereo not given) | 67* | 70 | 12 | -6 | / | -2
Fc1ccc(-c2nc3n(n2)Cc2ccccc2-3)cc1 | / | / | 58* | -17 | 8 | 30
COc1ccc(C(=O)N2CCCC(c3cc(C(=O)Nc4ccccc4)no3)C2)cc1 (stereo not given) | / | / | -3 | / | / | -31
Cc1ccc(-c2cnc(C(O)c3ccc(C)cc3)[nH]2)cc1 (stereo not given) | / | / | -27 | / | / | -35
